Sm TGR inh – S. mansoni TGR enzyme inhibition | Q962Y6 | purified TGR, DTNB reduction, TNB absorbance 405 nm | Potency, µM (doses to about 114 µM), usual class: inhibitors | 360,000 tested, 3% active | AID 485364; active = well fitted inhibition curve with a large enough effect; inconclusive = small, poorly fitted or top-dose-only effect; inactive = no such curve, though single readings can be large or run the other way; note: nearly all actives have a fitted effect of over 60% in size
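Kinetic colorimetric format: TGR-catalysed, NADPH-driven DTNB reduction monitored via TNB absorbance. Enzyme dispensed at 20 nM; compound exposure 15 min at room temperature before reaction start.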
Shiga toxin inh – Shiga toxin inhibition; Vero cells, Shiga toxin protein synthesis inhibition reporter; inhibition, % at 38.7 µM; 290,000 tested, 9.2% active; in the data active = inhibition mostly above about 28%, no sharp cut-off; inactive = mostly below about 43%
Cycloheximide cs – counter-screen for Shiga toxin inhibitors: cycloheximide protein synthesis inhibition; max response, %; cell reporter, cycloheximide protein synthesis inhibition counterscreen; 300,000 tested, 12% active; in the data active = max response mostly above about 13%, no sharp cut-off; inactive = mostly below about 14%; note: read at 38.3 µM for the half of the compounds with a filed dose
FMDV antiviral – antivirals against foot and mouth disease virus; FMDV antiviral cell-based qHTS; Potency, µM (highest dose often 57.9 µM), hits mostly inhibitors; 410,000 tested, 1.2% active; calls by dose curve; tested in HEK293T cells; note: read-out not given here; nearly all actives have a fitted effect of over 45% in size
A number is an active result; – = inactive; ? = inconclusive; · = no result shown. Hits are enriched below; roughly 12% of the tested compounds scored in any of these assays.

SMILES	Sm TGR inh	Shiga toxin inh	Cycloheximide cs	FMDV antiviral
Cc1cc(C)c2nc(N3CCC(C(=O)NCc4ccccn4)CC3)sc2c1	–	–	47	–
O=C(NCCn1ccc2ccccc21)c1ccc(S(=O)(=O)N2CCCCC2)cc1	–	–	–	?
CCOC(=O)c1scc(-c2ccccc2)c1S(=O)(=O)Nc1ccc(N(C)C)cc1	–	·	·	–
Cc1ccc(NC(=O)c2cc(C)nc3ccccc23)c(C)c1	–	·	–	–
O=C(C#Cc1ccccc1)c1ccco1	0.89µM	–	–	8.9µM
Cc1ccc(NC(=O)Cn2nnnc2-c2ccccc2N)cc1	–	·	·	–
CN1CCN(CCCC(=O)c2ccc(C3CCCC3)cc2)CC1	–	54	29	–
COC(=O)c1sccc1NC(=O)c1ccc(OC)c([N+](=O)[O-])c1	–	–	–	–
COc1ccccc1OC1=NS(=O)(=O)c2ccccc21	?	–	–	40µM
CC(C)c1ccc(NCCC(=O)c2cccs2)cc1	3.2µM	140	60	–
COCCNC(=S)Nc1cc2oc3ccccc3c2cc1OC	–	–	16	–
CC(C)(C)c1cc(C(=O)NCc2cc(F)cc3c2OCOC3)n(Cc2ccccc2)n1	–	83	53	–
CCn1ccc2cc(S(=O)(=O)N3CCC(C(=O)NCCc4ccc(C)cc4)CC3)ccc21	–	·	·	–
Cc1ccc(NC(=O)C(NS(=O)(=O)c2ccc3c(c2)CCC(=O)N3)c2ccccc2)cc1C (stereo not given)	–	·	·	–
CN(C(=O)C1CCCO1)c1nnc(-c2ccccn2)s1 (stereo not given)	–	47	50	–
CCOc1ccc2c(c1)/C(=C(\C(Cl)=C(Cl)Cl)[N+](=O)[O-])N2	5.6µM	–	–	–
Cc1nn(C)c(C)c1C1Nc2ccccc2C(=O)N1O (stereo not given)	–	–	16.1	–
Cc1cccc2cc(C(c3nnnn3C(C)(C)C)N3CCN(C(=O)c4ccco4)CC3)c(=O)[nH]c12 (stereo not given)	–	–	–	·
CCCc1c(O)nc(SC2CC(=O)N(c3cc(OC)ccc3OC)C2=O)[nH]c1=O (stereo not given)	–	–	–	–
c1ccc2[nH]c3cc4ncnc4cc3nc2c1	–	36	28	–
c1ccc(CNc2ncncc2-c2ccc3c(c2)OCO3)cc1	·	·	·	–
CN(C(=O)COC(=O)c1sc2ccccc2c1Cl)C1CCCCC1	–	55	–	–
Cc1cn([C@@H](CCCCNC(=O)OC(C)(C)C)C(=O)NCCCCCCCCCCC(=O)N2CCN(C(=O)OC(C)(C)C)CC2)nn1	–	·	·	11µM
COc1cc(Cl)c(C)cc1NC(=O)c1nn(-c2ccc(C)cc2)c(=O)n(C)c1=O	–	·	·	–
O=c1c2cc3c(cc2n(Cc2cccc(F)c2)c(=O)n1Cc1nc(-c2ccccc2)no1)OCO3	–	·	·	–
SMILES	Sm TGR inh	Shiga toxin inh	Cycloheximide cs	FMDV antiviral
O=C(/C=C/c1ccccc1)c1ccc2ccccc2c1	·	·	·	–
CC1CCN(C(=O)Nc2cccc(NC(=O)N3CCC(C)CC3)c2)CC1	–	–	–	–
COc1ccc(OC)c(NC(=O)Nc2ccc3c(c2)CCC3)c1	–	28	19	–
COc1cn(CC(=O)Nc2ccccc2)c(CN2CCCCC2)cc1=O	–	·	·	–
CCc1ccc(NC(=O)c2cnn(-c3c(C)cccc3C)c2C2CCNCC2)cc1	–	·	·	–
CC(=O)c1c(C)[nH]c(C(=O)CN2CCN(S(=O)(=O)c3ccccc3)CC2)c1C	45µM	·	·	?
O=C(CSc1ccc(Cl)cc1)N1CCOCC1	–	68	29	–
Cc1cccc(N2CCN(C(=O)CCNS(=O)(=O)c3ccc4c(c3)CCN4C(=O)C3CC3)CC2C)c1 (stereo not given)	–	·	·	–
COC(=O)N1C/C=C\C(c2ccc(OC)cc2)N(Cc2ccc(F)cc2)C(=O)C1 (stereo not given)	–	–	–	–
O=[N+]([O-])c1cccc(C([O-])=C(C(=S)Nc2cccc3ccccc23)[n+]2ccccc2)c1	·	·	·	–
O=Cc1nccc2ccccc12	·	·	·	–
Cc1cccc(/C=C2\CCC(C3CCCC3)C2=O)c1 (stereo not given)	–	–	15	–
Cc1[nH]n(-c2ccc([N+](=O)[O-])cc2)c(=O)c1C=NCCc1c(C)[nH]c2ccccc12	–	–	–	25µM
COc1ccccc1-c1csc2ncnc(Sc3nnnn3C)c12	–	·	·	?
Cc1ccc(SCCNC(=O)CN(c2ccccc2)S(=O)(=O)N(C)C)cc1	–	·	·	–
COc1ccc(CNC(=O)c2cccs2)cc1	–	–	–	–
CN(C)c1ccc(N2C(=NC(=O)CCc3ccccc3)SC3CS(=O)(=O)CC32)cc1 (stereo not given)	–	–	19	–
O=C(Nc1ncccn1)c1cccc(Cl)c1	·	·	·	–
CCOC(=O)C1=C(C)N(c2ccccc2)C(=O)/C1=C\c1ccco1	44.7µM	–	–	–
N#C/C(=C/c1ccc(O)c([N+](=O)[O-])c1)C(=O)Nc1ccccc1	–	51	27	?
COc1ccc(NC(=O)c2c(NCc3ccc(C)o3)sc3c2CCC(C)C3)c(OC)c1 (stereo not given)	28µM	·	·	–

Compound activity as filed in PubChem.
